# Reference: PubChem BioAssay
# Activity calls are given as the source filed them.
# Assays:
# [1] = binders of probe aFSTL3 on microarray, primary screen, stem cell growth factor project, biochemical, small-molecule microarray, fluorescence 635/667 (AID 1064); details: higher = more signal;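 also: measures binding of the biotinylated anti-FSTL3 antibody to printed compounds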
# [2] = binders from COS7 lysate, DM2A8 probe, primary screen, torsin A project, cell lysate, small-molecule microarray, fluorescence 635/667 (AID 1065); details: higher = more signal, COS7 lysate expressing mutant human TOR1A
# [3] = binders of probe aFGF2 on microarray, primary screen, stem cell growth factor project, biochemical, small-molecule microarray, fluorescence 635/667 (AID 1067); details: higher = more signal;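 also: measures binding of biotinylated aFGF2 protein to printed compounds on slides; z-score merges feature fluorescence and signal-to-noise across triplicate slides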
# [4] = binders of probe aFGF10 on microarray, primary screen, stem cell growth factor project, biochemical, small-molecule microarray, fluorescence 635/667 (AID 1071); details: higher = more signal;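 also: score merges 667 nm spot intensity and signal to noise from triplicate slides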
# [5] = biological target: Neurogenic locus notch homolog protein 2 (Homo sapiens) (UniProt Q04721); assay: Notch2 binders on small-molecule microarrays, primary screen, biochemical, small-molecule microarray, 635 nm fluorescence, stem cell growth factors (AID 1073); details: Notch2 binding, higher = more signal
# [6] = biological target: Pro-neuregulin-1, membrane-bound isoform (Homo sapiens) (UniProt Q02297); assay: NRG1 binders on small-molecule microarrays, primary screen, psychiatric disease protein project, biochemical, small-molecule microarray, fluorescence 635/667 (AID 1075); details: NRG1 binding, 635 nm fluorescence, higher = more signal;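 also: score combines 667 nm spot fluorescence with signal to noise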
# [7] = test system: Neuregulin-1 EGF-like domain; assay: binders of neuregulin-1 EGF-like domain, primary screen, biochemical, small-molecule microarray, 635 nm fluorescence (AID 1081); details: small-molecule microarray binding, higher = more signal;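 also: binding of the protein to compounds printed on small-molecule microarray slides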
# [8] = FRG1 promoter luciferase signal modulators, primary screen, FRG1 inhibition for FSHD, cell-based, C2C12 myotubes, firefly/Renilla luciferase, luminescence (AID 1084); details: higher = more signal, called active from +8 up or from −8 down
# [9] = binders of probe aFST on microarray, primary screen, stem cell growth factor project, biochemical, small-molecule microarray, fluorescence 635/667 (AID 1086); details: higher = more signal;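 also: score merges 667 nm fluorescence with signal-to-noise of each printed compound spot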
# [10] = binders of probe aHhip on microarray, primary screen, stem cell growth factor project, biochemical, small-molecule microarray, fluorescence 635/667 (AID 1087); details: higher = more signal;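 also: score merges spot fluorescence at 667nm with spot signal to noise ratio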
# [11] = test system: PRMT1 (protein arginine N-methyltransferase 1); assay: PRMT1 binders on small-molecule microarrays, primary screen, biochemical, small-molecule microarray, 635 nm fluorescence (AID 1088); details: small-molecule microarray binding, higher = more signal;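 also: binding of Prmt1 protein to compounds spotted on small-molecule microarray slides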
# [12] = yeast growth modulation, basal conditions, primary screen, YJM789 clinical isolate, OD600, 24 h (AID 1089);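 also: growth of clinical yeast isolate S. cerevisiae YJM 789 seeded 1000 cells per well; test concentration not given here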; details: S. cerevisiae YJM789 growth, higher = more signal, called active from +8 up or from −8 down
# [13] = fission yeast growth modulation, primary screen, strain 972, OD600, 24 h, no modulator (AID 1090);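 also: basal condition with compound alone and no growth modifier present; test concentration not given here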; details: S. pombe 972 growth, higher = more signal, called active from +8 up or from −8 down
# [14] = S. cerevisiae growth modulation with rapamycin, primary screen, strain BY4716, OD600, 96 h (AID 1091); details: higher = more signal, called active from +8 up or from −8 down; also: test concentration not given here
# [15] = biological target: Torsin-1A-interacting protein 2 (Homo sapiens) (UniProt Q8NFQ8); assay: LULL1 binders on small-molecule microarray, primary screen, cell lysate, human LULL1 lysate, 635/667 nm fluorescence (AID 1092); details: hLULL1 lysate binding, 635 nm fluorescence, higher = more signal;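 also: probe is lysate of COS7 cells overexpressing human LULL1; score merges per-feature 667 nm fluorescence with signal-to-noise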
# [16] = E. coli growth modulation, two-sided OD650, primary screen, E. coli filamentation project, strain DRC41, 24 h (AID 1093); details: OD650, 24 h, higher = more signal, called active from +8 up or from −8 down;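 also: MC1000 strain lacking acrAB efflux and sulA so SOS filamentation is blocked; test concentration not given here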
# [17] = small-molecule microarray binders of probe aLefty2, primary screen, biochemical, biotinylated probe, 635/667 nm fluorescence (AID 1094); details: higher = more signal;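 also: score merges spot fluorescence near 667 nm with spot signal-to-noise ratio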
# [18] = test system: Noggin (protein binding on small-molecule microarray); assay: Noggin binders on small-molecule microarray, primary screen, biochemical, 635/667 nm fluorescence (AID 1095); details: 635 nm fluorescence, higher = more signal;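 also: score merges 667 nm feature fluorescence with signal to noise over triplicate slides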
# [19] = biological target: Neurogenic locus notch homolog protein 3 (Homo sapiens) (UniProt Q9UM47); assay: NOTCH3 binders on small-molecule microarray, primary screen, biochemical, 635/667 nm fluorescence (AID 1096); details: NOTCH3 binding, 635 nm fluorescence, higher = more signal
# [20] = small-molecule microarray binders of probe aEGFR, primary screen, biochemical, biotinylated probe, 635/667 nm fluorescence (AID 1097); details: higher = more signal;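 also: probe is a biotinylated anti-EGFR antibody binding compounds printed on slides; score combines fluorescence near 667 nm and signal to noise of each spot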
# Neurogenic locus notch homolog protein 2 (Homo sapiens), sequence (Q04721 whole entry, looked up, canonical isoform): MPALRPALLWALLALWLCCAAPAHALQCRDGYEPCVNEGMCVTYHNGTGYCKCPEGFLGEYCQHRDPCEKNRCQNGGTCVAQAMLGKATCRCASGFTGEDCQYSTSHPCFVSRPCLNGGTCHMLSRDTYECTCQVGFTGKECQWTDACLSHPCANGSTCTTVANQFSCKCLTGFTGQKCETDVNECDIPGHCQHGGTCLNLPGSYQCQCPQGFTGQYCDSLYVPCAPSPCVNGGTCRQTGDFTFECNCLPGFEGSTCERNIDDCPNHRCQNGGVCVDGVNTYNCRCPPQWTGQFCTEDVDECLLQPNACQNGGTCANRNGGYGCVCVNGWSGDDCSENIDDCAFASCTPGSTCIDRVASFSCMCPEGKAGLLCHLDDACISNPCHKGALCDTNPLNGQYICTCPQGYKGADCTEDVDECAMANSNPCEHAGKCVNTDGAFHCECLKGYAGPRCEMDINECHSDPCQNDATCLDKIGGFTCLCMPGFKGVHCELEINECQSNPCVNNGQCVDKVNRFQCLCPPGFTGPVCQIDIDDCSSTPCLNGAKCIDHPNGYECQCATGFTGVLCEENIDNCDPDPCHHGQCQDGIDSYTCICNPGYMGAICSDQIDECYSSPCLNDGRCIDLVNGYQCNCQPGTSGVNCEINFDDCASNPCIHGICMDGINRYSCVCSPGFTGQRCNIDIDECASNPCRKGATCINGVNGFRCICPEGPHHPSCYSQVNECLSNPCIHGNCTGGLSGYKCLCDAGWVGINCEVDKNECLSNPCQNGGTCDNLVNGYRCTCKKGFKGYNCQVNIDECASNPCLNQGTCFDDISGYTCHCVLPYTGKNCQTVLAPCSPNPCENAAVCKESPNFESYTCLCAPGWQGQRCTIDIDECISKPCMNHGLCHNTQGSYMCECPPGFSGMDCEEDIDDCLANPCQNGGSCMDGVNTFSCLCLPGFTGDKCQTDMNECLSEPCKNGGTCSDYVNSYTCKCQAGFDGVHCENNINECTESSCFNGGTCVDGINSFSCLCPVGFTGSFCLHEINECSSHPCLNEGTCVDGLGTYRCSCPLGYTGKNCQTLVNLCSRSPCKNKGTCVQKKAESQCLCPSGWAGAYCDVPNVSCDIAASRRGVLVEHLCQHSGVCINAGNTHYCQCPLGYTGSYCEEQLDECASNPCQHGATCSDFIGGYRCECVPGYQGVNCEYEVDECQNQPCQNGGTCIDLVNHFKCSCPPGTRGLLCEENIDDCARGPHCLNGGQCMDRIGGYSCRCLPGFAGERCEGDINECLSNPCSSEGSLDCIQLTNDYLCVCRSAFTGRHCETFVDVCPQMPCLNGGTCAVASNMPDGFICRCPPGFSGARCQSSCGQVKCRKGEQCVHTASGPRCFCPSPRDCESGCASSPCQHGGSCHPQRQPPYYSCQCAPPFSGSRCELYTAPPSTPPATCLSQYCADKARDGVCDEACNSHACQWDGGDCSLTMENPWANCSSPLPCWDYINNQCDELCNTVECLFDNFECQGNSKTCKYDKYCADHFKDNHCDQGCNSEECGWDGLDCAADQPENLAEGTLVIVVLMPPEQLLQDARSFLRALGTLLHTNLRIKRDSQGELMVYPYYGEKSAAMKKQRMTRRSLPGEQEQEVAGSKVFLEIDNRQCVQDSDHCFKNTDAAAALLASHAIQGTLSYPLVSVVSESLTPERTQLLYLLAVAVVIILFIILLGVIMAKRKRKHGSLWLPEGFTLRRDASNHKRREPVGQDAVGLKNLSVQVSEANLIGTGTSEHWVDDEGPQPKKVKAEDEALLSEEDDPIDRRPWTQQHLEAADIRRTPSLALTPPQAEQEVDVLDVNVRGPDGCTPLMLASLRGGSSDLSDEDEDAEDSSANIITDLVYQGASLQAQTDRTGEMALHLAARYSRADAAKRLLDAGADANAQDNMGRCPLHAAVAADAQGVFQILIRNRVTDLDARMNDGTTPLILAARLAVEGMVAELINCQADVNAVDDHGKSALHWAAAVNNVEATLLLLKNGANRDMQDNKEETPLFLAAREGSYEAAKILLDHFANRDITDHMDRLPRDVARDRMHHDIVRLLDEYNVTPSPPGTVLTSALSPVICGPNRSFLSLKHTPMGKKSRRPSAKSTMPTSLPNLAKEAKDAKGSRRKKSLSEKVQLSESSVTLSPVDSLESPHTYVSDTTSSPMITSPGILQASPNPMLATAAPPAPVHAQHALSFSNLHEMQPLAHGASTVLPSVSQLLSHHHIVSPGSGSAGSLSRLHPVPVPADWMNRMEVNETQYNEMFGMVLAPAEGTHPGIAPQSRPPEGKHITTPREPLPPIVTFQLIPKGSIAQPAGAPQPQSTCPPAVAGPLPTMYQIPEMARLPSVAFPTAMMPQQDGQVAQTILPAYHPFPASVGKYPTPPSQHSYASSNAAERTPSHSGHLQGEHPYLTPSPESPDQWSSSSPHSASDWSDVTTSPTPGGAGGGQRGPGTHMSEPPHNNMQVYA
# Neurogenic locus notch homolog protein 3 (Homo sapiens), sequence (Q9UM47 whole entry, looked up): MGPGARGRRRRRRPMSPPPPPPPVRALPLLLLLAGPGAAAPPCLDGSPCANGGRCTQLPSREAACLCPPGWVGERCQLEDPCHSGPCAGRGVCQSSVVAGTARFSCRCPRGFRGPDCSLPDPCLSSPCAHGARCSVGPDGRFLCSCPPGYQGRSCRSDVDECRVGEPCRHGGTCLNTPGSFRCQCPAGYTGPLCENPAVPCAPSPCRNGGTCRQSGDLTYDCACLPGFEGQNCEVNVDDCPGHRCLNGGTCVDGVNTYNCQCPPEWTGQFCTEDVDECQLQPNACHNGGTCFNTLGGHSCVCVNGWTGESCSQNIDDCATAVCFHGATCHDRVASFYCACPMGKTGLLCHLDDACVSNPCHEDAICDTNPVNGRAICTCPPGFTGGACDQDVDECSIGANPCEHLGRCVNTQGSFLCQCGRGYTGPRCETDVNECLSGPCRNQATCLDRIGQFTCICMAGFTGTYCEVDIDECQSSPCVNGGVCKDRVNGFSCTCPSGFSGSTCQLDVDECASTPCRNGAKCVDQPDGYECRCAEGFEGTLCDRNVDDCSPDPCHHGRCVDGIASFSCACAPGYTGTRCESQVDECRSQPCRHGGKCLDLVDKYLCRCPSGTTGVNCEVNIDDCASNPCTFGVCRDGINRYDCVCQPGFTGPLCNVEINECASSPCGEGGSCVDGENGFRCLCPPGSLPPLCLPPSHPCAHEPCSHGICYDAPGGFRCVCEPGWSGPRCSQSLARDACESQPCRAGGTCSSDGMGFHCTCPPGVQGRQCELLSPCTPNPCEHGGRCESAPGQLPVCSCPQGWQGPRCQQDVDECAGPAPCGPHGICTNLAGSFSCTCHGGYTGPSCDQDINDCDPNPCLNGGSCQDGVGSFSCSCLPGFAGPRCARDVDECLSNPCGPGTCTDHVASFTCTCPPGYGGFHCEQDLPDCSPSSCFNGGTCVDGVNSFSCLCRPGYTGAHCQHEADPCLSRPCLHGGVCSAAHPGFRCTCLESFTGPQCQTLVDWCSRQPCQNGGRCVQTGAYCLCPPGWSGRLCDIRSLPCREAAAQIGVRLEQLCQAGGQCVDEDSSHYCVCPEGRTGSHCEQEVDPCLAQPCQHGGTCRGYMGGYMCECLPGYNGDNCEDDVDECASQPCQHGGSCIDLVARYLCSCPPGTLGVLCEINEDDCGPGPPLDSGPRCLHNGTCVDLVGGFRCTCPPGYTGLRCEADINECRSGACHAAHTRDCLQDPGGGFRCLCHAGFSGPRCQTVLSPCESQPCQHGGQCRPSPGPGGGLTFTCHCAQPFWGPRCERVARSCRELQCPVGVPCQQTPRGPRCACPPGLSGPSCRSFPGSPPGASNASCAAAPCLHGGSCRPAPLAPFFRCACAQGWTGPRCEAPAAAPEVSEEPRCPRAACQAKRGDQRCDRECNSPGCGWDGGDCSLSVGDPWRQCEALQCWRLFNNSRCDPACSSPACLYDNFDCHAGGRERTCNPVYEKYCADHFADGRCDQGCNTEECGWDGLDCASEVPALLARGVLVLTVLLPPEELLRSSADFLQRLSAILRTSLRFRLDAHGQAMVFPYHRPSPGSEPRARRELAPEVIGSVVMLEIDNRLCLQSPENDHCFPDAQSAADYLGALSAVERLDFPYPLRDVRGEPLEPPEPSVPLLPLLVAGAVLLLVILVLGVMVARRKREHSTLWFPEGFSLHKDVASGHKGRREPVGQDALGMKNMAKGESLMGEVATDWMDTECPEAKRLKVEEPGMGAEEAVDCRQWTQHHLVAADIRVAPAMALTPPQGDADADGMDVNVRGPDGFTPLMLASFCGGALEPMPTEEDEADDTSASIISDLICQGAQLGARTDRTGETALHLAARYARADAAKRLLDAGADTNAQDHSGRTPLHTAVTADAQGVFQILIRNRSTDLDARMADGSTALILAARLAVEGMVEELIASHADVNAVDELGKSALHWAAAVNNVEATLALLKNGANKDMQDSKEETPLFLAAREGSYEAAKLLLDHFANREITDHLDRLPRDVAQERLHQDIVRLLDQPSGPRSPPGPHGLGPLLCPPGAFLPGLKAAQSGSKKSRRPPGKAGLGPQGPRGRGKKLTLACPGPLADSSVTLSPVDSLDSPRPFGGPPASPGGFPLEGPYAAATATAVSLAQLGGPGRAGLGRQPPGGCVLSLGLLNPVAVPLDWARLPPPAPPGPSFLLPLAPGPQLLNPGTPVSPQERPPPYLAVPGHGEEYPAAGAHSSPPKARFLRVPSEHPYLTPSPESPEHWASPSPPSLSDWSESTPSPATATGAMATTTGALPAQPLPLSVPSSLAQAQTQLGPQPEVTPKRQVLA
Structure (SMILES),composite z-score [1],composite z-score [2],composite z-score [3],composite z-score [4],composite z-score [5],composite z-score [6],composite z-score [7],z-score [8],composite z-score [9],composite z-score [10],composite z-score [11],z-score [12],z-score [13],z-score [14],composite z-score [15],z-score [16],composite z-score [17],composite z-score [18],composite z-score [19],composite z-score [20]
CC(CCN1CCc2nc(-c3ccccc3)c(-c3ccccc3)cc2C1)=NOC[C@@H](O)COCc1ccco1,-0.278,0.424,-0.0598,0.111,0.303,0.268,0.792,0.515 (inactive),-0.0187,-0.261,0.651,-0.544 (inactive),-1.45 (inactive),-3.75 (inactive),0.0955,0.845 (inactive),-0.176,0.806,0.481,-0.083
CC(CCN1CCCCc2nc(C)c(C)cc21)=NO[C@H](C)c1cn([C@H](CO)Cc2ccccc2)nn1,-0.476,0.736,-0.0894,0.205,-0.248,-0.0339,0.362,2.09 (inactive),0.627,-0.0237,1.1,-0.585 (inactive),0.446 (inactive),-0.382 (inactive),0.592,-0.425 (inactive),0.0345,0.196,0.108,-0.026
O=C1C[C@@H](O)[C@@H](O)[C@@H]2[C@@H]3C(=O)N(c4cccc(Oc5ccccc5)c4)C(=O)[C@@H]3CC[C@H]12,-0.499,0.247,-0.0985,0.206,0.484,0.241,0.413,-0.0447 (inactive),0.167,-0.153,-0.129,0.157 (inactive),0.462 (inactive),0.469 (inactive),0.685,0.378 (inactive),-0.156,0.292,1.02,-0.145
CO[C@H]1COC(=O)CCC[C@@H](C)[C@H](OC)COC(=O)[C@@H]2CCCN2C(=O)CC=C[C@@H]1C,-0.442,2.09,-0.294,-0.142,-0.164,-0.508,0.505,0.362 (inactive),-0.194,0.113,1.53,-0.671 (inactive),0.044 (inactive),-0.986 (inactive),-1.77,-0.476 (inactive),-0.183,1.82,0.473,0.0869
CC(C)(C)N1C(=O)[C@H]2[C@H]3[C@H](O)[C@H](O)CC(=NO[C@@H]4O[C@H](CO)[C@@H](O)[C@H](O)[C@H]4O)[C@H]3CC[C@H]2C1=O,-0.477,0.128,-0.17,0.569,0.45,0.947,0.389,0.599 (inactive),0.263,-0.0994,0.693,0.768 (inactive),-1.05 (inactive),-0.235 (inactive),0.959,-0.864 (inactive),-0.0603,0.593,0.155,0.0334
CCOC(=O)[C@H](CC(C)C)NC(=O)CCC1CC(OC(=O)NCCc2ccc(F)cc2)CC2(CCCC(COC(=O)NCC(c3ccccc3)c3ccccc3)O2)O1 (stereo not given in full),-0.65,0.149,-0.136,0.433,0.787,0.221,1.12,2.36 (inactive),0.0026,-0.236,1.41,-0.297 (inactive),0.427 (inactive),-1.3 (inactive),2.59,-0.198 (inactive),-0.105,0.569,0.499,-0.127
CCN1C(=O)[C@H]2[C@H]3[C@H](O)[C@H](O)CC(=NO[C@@H](C)c4cn([C@H](CO)Cc5ccccc5)nn4)[C@@H]3CC[C@H]2C1=O,-0.687,0.387,-0.0704,0.859,1.51,0.256,0.971,0.345 (inactive),0.759,-0.226,1.14,0.149 (inactive),0.718 (inactive),0.726 (inactive),1.28,0.194 (inactive),-0.264,0.387,0.988,0.0346
O=C1[C@H]2[C@H]3[C@H](O)[C@H](O)CC(=NOCc4ccccc4)[C@@H]3CC[C@H]2C(=O)N1Cc1ccc2c(c1)OCO2,-0.138,-0.247,-0.0583,0.321,0.376,0.299,-0.0604,1.1 (inactive),0.357,0.0922,0.231,-0.559 (inactive),0.437 (inactive),-0.789 (inactive),0.664,1.1 (inactive),-0.17,0.297,0.428,0.0761
C#CCCCON=C1C[C@@H](O)[C@@H](O)[C@@H]2[C@@H]3C(=O)N(CC)C(=O)[C@@H]3CC[C@@H]12,-0.572,0.278,-0.143,0.722,0.656,0.614,0.636,-0.0351 (inactive),0.276,0.235,0.677,-0.0246 (inactive),0.267 (inactive),1.25 (inactive),0.187,0.439 (inactive),-0.0478,0.167,0.426,-0.0972
C[C@@H]1C=CCC(=O)OC[C@H]2O[C@@H](C=C[C@@H]2O)[C@H](C)C=CCC(=O)OC1,-0.711,2.13,-0.175,-0.32,-0.302,-1.03,0.765,-1.28 (inactive),-0.291,0.28,1.55,-2.12 (inactive),-1.24 (inactive),-0.618 (inactive),-1.24,-0.293 (inactive),-0.254,1.86,0.595,-0.0455
